Results published in PubChem BioAssay.
The source made the active and inactive calls.

Experiments:
[1] = tested on: Plasmodium falciparum Sir2 (PF13_0152, Sir2A); experiment: Plasmodium falciparum Sir2A binding compounds – biochemical, small-molecule microarray, 635 nm fluorescence, primary screen (AID 1098); settings: fluorescence 635 nm, higher = more signal;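 note: score merges spot fluorescence intensity with its signal-to-noise ratio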
[2] = probe aDKK1 binding to arrayed compounds – biochemical, biotinylated probe, 635/667 nm fluorescence, primary screen (AID 1099); settings: small-molecule microarray, higher = more signal;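 note: score merges 667nm spot fluorescence with signal to noise across triplicate slides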
[3] = probe aCHRDL2 binding to arrayed compounds – biochemical, biotinylated probe, 635/667 nm fluorescence, primary screen (AID 1100); settings: small-molecule microarray, higher = more signal
[4] = change in splice reporter luminescence, either direction, cell-based, HEK293, spliceosome inhibition project, primary screen (AID 1101); settings: HEK293 splicing luciferase reporter, 24 h, higher = more signal, called active from +8 up or from −8 down;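 note: HEK293 cells carrying a splicing-competent luciferase reporter gene; test concentration not given here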
[5] = target: Fibroblast growth factor 10 (Homo sapiens) (UniProt O15520); experiment: compounds binding fibroblast growth factor 10 – biochemical, small-molecule microarray, 635 nm fluorescence, primary screen (AID 1102); settings: FGF10 binding, fluorescence 635 nm, higher = more signal
Fibroblast growth factor 10 (Homo sapiens), sequence (O15520 whole entry, looked up): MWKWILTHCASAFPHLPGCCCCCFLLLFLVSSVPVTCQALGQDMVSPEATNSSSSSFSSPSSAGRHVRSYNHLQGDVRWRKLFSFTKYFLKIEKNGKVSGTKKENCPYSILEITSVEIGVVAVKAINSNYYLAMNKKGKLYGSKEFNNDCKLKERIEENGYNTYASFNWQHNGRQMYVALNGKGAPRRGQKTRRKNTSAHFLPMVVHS

[6] = tested on: glycogen synthase kinase-3 (GSK3A per assay name; protocol says GSK3B); experiment: compounds binding glycogen synthase kinase-3 – biochemical, small-molecule microarray, 635 nm fluorescence, GSK3A, primary screen (AID 1103); settings: fluorescence 635 nm, higher = more signal; note: the record names both GSK3A and GSK3B
[7] = target: Epidermal growth factor receptor (Homo sapiens) (UniProt P00533); experiment: compounds binding epidermal growth factor receptor – biochemical, small-molecule microarray, 635 nm fluorescence, primary screen (AID 1104); settings: EGFR binding, higher = more signal;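 note: score merges 667 nm emission intensity with spot signal to noise over triplicate slides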
Epidermal growth factor receptor (Homo sapiens), sequence (P00533 whole entry, looked up): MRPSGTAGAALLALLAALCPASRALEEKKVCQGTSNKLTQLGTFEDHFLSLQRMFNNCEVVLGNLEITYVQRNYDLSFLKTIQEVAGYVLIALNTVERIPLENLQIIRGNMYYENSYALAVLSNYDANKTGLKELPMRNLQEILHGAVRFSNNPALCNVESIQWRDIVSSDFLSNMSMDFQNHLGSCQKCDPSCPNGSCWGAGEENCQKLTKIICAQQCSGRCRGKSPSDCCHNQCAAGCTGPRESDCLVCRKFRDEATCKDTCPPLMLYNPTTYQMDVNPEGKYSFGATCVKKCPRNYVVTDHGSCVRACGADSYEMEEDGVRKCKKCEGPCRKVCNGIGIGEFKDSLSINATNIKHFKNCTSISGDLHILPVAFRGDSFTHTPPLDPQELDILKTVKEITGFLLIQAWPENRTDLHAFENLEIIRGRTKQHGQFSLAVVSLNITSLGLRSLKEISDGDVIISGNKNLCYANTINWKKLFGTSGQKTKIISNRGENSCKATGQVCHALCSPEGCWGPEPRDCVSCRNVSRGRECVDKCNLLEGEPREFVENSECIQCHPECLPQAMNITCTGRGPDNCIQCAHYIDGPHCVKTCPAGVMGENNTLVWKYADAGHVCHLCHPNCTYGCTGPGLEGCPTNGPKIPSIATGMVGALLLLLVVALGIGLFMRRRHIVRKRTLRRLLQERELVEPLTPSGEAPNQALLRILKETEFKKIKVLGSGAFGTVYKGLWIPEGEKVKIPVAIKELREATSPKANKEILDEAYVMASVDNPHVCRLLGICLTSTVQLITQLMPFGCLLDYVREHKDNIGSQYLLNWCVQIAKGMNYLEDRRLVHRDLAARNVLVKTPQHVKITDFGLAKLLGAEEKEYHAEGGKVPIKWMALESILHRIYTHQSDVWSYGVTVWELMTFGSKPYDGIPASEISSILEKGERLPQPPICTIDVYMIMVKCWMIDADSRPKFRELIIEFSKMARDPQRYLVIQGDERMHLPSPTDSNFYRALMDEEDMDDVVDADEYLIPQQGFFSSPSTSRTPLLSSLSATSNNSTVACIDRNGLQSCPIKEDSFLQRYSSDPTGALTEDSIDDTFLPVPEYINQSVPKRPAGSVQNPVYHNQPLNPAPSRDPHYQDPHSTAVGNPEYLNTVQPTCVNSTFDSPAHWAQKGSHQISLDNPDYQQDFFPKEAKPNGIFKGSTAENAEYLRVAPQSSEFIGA

[8] = target: Follistatin-related protein 3 (Homo sapiens) (UniProt O95633); experiment: compounds binding follistatin-related protein 3 – biochemical, small-molecule microarray, 635 nm fluorescence, primary screen (AID 1105); settings: FSTL3 binding, higher = more signal;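 note: score merges emission near 667 nm and signal to noise per printed spot across three slides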
Follistatin-related protein 3 (Homo sapiens), sequence (O95633 whole entry, looked up): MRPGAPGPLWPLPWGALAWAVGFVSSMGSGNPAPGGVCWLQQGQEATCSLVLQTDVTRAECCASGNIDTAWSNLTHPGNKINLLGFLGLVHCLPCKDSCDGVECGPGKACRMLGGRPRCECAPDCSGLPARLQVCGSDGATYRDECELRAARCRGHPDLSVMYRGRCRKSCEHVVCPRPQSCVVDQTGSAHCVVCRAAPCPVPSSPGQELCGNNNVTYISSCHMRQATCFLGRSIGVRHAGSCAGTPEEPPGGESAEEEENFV

[9] = target: Dickkopf-related protein 1 (Homo sapiens) (UniProt O94907); experiment: small molecules binding DKK1 protein – biochemical, small-molecule microarray, 635 nm fluorescence scan, primary screen (AID 1106); settings: higher = more signal;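 note: score merges emission near 667 nm with signal to noise over three replicate slides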
Dickkopf-related protein 1 (Homo sapiens), sequence (O94907 whole entry, looked up): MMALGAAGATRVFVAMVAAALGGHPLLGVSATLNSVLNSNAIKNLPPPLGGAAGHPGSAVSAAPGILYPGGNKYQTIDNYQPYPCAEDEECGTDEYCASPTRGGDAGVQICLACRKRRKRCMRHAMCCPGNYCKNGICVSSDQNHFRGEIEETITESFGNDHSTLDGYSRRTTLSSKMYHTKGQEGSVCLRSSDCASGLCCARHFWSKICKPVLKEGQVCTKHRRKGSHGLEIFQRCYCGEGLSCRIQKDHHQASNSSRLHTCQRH

[10] = tested on: Inhibin beta A chain (activin A); experiment: small molecules binding activin A – biochemical, small-molecule microarray, 635 nm fluorescence scan, primary screen (AID 1107); settings: INHBA, higher = more signal;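 note: mouse activin A protein probed at 4.33 µg/mL on printed slides; score merges bound-protein fluorescence near 667 nm with spot signal-to-noise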
[11] = tested on: Human papillomavirus type 1a protein E7 (residues 44-93); experiment: small molecules binding HPV E7 44-93 – biochemical, small-molecule microarray, residues 44-93, 635 nm fluorescence, primary screen (AID 1108); settings: fluorescence 635 nm, higher = more signal;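 note: E7 fragment applied at 1 µg/mL in TBST for 1 h at 4 C; score combines spot fluorescence with its signal to noise ratio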
[12] = hepatitis C replication reporter changes, two-sided – Huh7 cells, luciferase reporter, HCV replication inhibitor project, primary screen (AID 1109); settings: Huh7 HCV replicon luciferase reporter, 48 h; higher = more signal;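 note: huh7 hepatoma cells harbouring a luciferase neomycin HCV replicon reporter; luciferase luminescence as measure of HCV replicon replication; test concentration not given here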
[13] = target: Left-right determination factor 2 (Homo sapiens) (UniProt O00292); experiment: small molecules binding LEFTY2 protein – biochemical, small-molecule microarray, 635 nm fluorescence scan, primary screen (AID 1110); settings: higher = more signal
Left-right determination factor 2 (Homo sapiens), sequence (O00292 whole entry, looked up): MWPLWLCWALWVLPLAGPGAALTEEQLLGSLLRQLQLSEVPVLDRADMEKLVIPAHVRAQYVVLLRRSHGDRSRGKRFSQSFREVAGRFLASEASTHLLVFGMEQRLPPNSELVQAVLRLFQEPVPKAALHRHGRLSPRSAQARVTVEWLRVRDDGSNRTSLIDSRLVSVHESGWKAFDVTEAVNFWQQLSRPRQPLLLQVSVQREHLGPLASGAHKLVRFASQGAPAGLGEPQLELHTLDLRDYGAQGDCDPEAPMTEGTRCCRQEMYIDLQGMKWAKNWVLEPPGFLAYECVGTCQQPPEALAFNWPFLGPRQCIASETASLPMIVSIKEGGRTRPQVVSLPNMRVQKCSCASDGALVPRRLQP

[14] = target: Calmodulin-1 (Homo sapiens) (UniProt P0DP23); experiment: small molecules binding calmodulin-1 with EGTA – biochemical, small-molecule microarray, Cy5-labelled CALM1, profiling panel (AID 1111); settings: Cy5-CALM1 binding fluorescence, higher = more signal;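 note: labelled calmodulin applied in Tris saline Tween buffer holding calcium plus EGTA and DTT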
[15] = target: Calmodulin-1 (Homo sapiens) (UniProt P0DP23); experiment: small molecules binding Ca-loaded calmodulin-1 – biochemical, small-molecule microarray, Cy5-labelled CALM1, plus calcium, artefact control for SMM control-protein annotation, profiling panel (AID 1112); settings: Cy5-CALM1 binding fluorescence, higher = more signal;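 note: score merges spot fluorescence with signal to noise from triplicate slides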
[16] = probe aWnt5a binding to arrayed compounds – biochemical, biotinylated probe, 635/667 nm fluorescence, primary screen (AID 1113); settings: small-molecule microarray, higher = more signal;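 note: score merges 667 nm fluorescence intensity with signal-to-noise per printed feature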
[17] = probe aShh binding to arrayed compounds – biochemical, biotinylated probe, 635/667 nm fluorescence, primary screen (AID 1114); settings: small-molecule microarray, higher = more signal;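 note: probe is biotin-labelled aShh protein from a stem cell growth factor screen; measures binding of labelled protein to compounds printed on the slide; score merges feature fluorescence at 667 nm with signal-to-noise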
[18] = probe aNog binding to arrayed compounds – biochemical, biotinylated probe, 635/667 nm fluorescence, primary screen (AID 1115); settings: small-molecule microarray, higher = more signal;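 note: probe is biotinylated aNog protein used at 0.15 µg/mL for 1 h at 4 C; z-score combines 667 nm fluorescence of each spot with its signal to noise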
[19] = target: Torsin-1A-interacting protein 1 (Homo sapiens) (UniProt Q5JTV8); experiment: compound microarray binding of lysate hLAP1 – cell lysate, small-molecule microarray, COS7 lysate, 635/667 nm fluorescence, primary screen (AID 1116); settings: 635 nm fluorescence, higher = more signal
Torsin-1A-interacting protein 1 (Homo sapiens), sequence (Q5JTV8 whole entry, looked up): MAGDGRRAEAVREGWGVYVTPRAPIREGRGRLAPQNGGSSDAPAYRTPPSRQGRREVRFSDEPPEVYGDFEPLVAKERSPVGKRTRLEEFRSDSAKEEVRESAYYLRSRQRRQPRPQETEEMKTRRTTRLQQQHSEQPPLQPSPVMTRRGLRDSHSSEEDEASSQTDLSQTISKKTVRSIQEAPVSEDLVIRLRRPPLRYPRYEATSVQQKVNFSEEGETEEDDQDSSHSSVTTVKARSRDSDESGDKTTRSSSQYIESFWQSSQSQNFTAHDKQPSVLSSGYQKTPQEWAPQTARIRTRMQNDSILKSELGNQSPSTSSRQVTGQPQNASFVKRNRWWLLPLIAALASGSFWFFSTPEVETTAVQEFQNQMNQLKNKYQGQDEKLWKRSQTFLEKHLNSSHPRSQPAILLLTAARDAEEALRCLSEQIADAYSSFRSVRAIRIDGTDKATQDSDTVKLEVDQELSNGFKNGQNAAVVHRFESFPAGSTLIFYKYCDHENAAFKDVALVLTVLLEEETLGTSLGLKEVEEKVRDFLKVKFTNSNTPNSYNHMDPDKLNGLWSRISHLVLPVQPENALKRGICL

[20] = target: Alpha-bungarotoxin (Bungarus multicinctus) (UniProt P60615); experiment: compounds binding labelled alpha-BTX control protein – biochemical, small-molecule microarray, Alexa647 label, 635/667 nm fluorescence, artefact control for SMM control protein annotation, profiling panel (AID 1117); settings: alpha-BTX-A647 binding fluorescence, higher = more signal
Alpha-bungarotoxin (Bungarus multicinctus), sequence (P60615 whole entry, looked up): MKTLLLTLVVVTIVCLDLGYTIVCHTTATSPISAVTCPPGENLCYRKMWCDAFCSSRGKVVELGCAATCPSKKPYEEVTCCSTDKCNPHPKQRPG

SMILES | composite z-score [1] | composite z-score [2] | composite z-score [3] | z-score [4] | composite z-score [5] | composite z-score [6] | composite z-score [7] | composite z-score [8] | composite z-score [9] | composite z-score [10] | composite z-score [11] | z-score [12] | composite z-score [13] | composite z-score [14] | composite z-score [15] | composite z-score [16] | composite z-score [17] | composite z-score [18] | composite z-score [19] | composite z-score [20]
C#CCN(CC1=CCCCC1)[C@H](c1ccccc1Br)[C@@H](O)Cc1ccccc1 | 1.53 | -0.0907 | 0.979 | -1.37 (inactive) | -1.25 | -0.28 | -1.56 | -1.28 | -1.07 | 0.685 | -0.0413 | -2.33 | -1.07 | -0.929 | -0.568 | -0.118 | 0.108 | -0.368 | 0.632 | 0.92
[N-]=[N+]=NCc1ccccc1C[C@]1(C(=O)O)N=C(c2ccc(OCCCO)cc2)O[C@H]1c1ccccc1N=[N+]=[N-] | 1.17 | 0.621 | 0.435 | -3.66 (inactive) | 1.12 | 1.16 | 0.386 | 0.737 | 0.0572 | 0.303 | 1.18 | -1.11 | 0.11 | 1.23 | 0.0606 | 0.0919 | 0.0639 | 1.59 | 1.46 | 1.76
CCc1oc(CC[C@@H](CO)NC(=O)NCCn2cc(C3(O)CCCCC3)nn2)c(C(=O)OC)c1C(=O)OC | 0.832 | -0.0378 | -0.402 | -0.0596 (inactive) | 1.13 | 0.972 | 0.717 | 1.33 | 0.887 | 0.289 | 0.814 | 0.524 | 0.905 | -0.22 | -0.657 | 0.048 | 0.381 | -0.0645 | 0.946 | 0.336
C=CCNC(=O)[C@H]1[C@@H]2C(=O)O[C@@H](c3ccccc3)[C@@H](c3ccccc3)N2[C@@H](c2ccc(OCCO)cc2)[C@]12C(=O)Nc1ccc(C#CC3=CCCCC3)cc12 | 1.25 | -0.488 | 0.171 | -1.24 (inactive) | 0.929 | 1.05 | 0.293 | 0.881 | 0.183 | 0.543 | 1.4 | -2.4 | 0.477 | 0.508 | -0.36 | 0.0101 | 0.13 | -0.143 | 1.26 | 1.11
CCOC(=O)C=Cc1cc([N+](=O)[O-])ccc1O | -0.551 | -0.14 | -0.134 | -1.72 (inactive) | -0.395 | -0.398 | -0.899 | -0.971 | -0.693 | -0.855 | 0.0311 | -1.47 | -0.609 | -0.211 | -0.5 | -0.124 | 0.173 | -0.377 | 0.106 | -0.234
O=C1[C@H]2C=C(Br)[C@H](C[C@@H]2OCCCCO)[C@@]12CO2 | 1.02 | -0.257 | -0.504 | -0.238 (inactive) | 0.177 | 0.0613 | 0.224 | -0.0883 | 0.438 | 0.646 | -0.875 | -1.98 | 0.307 | -0.442 | -1.04 | -0.0944 | 0.149 | 0.101 | -0.272 | -0.032
C=CCNC(=O)[C@@H]1[C@H]2C(=O)O[C@H](c3ccccc3)[C@H](c3ccccc3)N2[C@H](c2ccccc2OCCO)[C@@]12C(=O)N(C(=O)OCCOC)c1ccc(C#CCNC(N)=O)cc12 | 1.43 | 0.0834 | 0.447 | -0.938 (inactive) | 0.738 | 0.581 | 0.444 | 0.921 | -0.0253 | 0.38 | 1.36 | -1.19 | 0.213 | 1.58 | 0.27 | -0.0196 | -0.739 | 0.658 | 0.96 | 1.76
